# Reference: PubChem BioAssay (NCATS)
# Inconclusive results are not listed. The source made the active and inactive calls. Unless noted, the call rests on the fitted dose curve; in most records, active means well fitted inhibition curve with a large enough effect in the main read-out, with a control signal flat (not every such curve was filed as active); inconclusive means small, poorly fitted or top-dose-only effect, or effect the other way, or a change in a side signal; inactive means no such curve, though single readings can be large or run the other way.
# Molecular target: Thyrotropin-releasing hormone receptor (Homo sapiens) (UniProt P34981)
# Sequence (P34981 whole entry, looked up): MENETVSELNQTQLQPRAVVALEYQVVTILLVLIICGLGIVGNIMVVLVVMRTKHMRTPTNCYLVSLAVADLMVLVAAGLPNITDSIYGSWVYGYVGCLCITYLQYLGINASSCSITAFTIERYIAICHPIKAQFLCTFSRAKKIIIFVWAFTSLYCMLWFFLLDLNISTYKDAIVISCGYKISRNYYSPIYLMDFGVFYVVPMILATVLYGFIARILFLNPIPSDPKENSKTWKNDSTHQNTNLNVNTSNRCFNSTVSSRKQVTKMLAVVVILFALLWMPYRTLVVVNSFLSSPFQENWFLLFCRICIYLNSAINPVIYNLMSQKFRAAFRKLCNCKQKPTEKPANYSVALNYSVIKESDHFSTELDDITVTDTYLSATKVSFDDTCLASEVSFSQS
# Assay: qHTS for Small Molecule Agonists and Allosteric Enhancers of Human TRH Receptor: Validation Screen for Agonists (AID 493127;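 active means calcium activation more than 3 SD above the typical response in the agonist read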;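 further: intracellular calcium rise by fluo-8 fluorescence before TRH EC20 addition; 0% is about no effect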)
# Conditions: TRH receptor agonist cell assay; at 2 µM; stronger effect = higher value
# How it was run: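 TRHR-expressing cells were plated overnight in serum-containing medium, then loaded with fluo-8 calcium dye at room temperature for 30 min–1.5 h. After a 10 s baseline, compound was pin-transferred and calcium fluorescence (ex 480/em 530) read kinetically for agonist response.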
row,SMILES,activation
1,CC(C)N(CCC(=O)c1ccc2ccccc2c1)Cc1ccccc1,3.12% (inactive)
2,CN(C)c1cc2c(Nc3ccc4c(cnn4Cc4ccccc4)c3)ncnc2cn1,2.12% (inactive)
3,O=[N+]([O-])c1ccc(-c2nc(-c3ccc(F)cc3)c(-c3ccncc3)[nH]2)cc1,4.88% (inactive)
4,O=C1NC(c2cccc([N+](=O)[O-])c2)=CCN1c1ccccc1O,1.25% (inactive)
5,Brc1ccc([C@H]2CN3CCSC3=N2)cc1,-2.94% (inactive)
6,COc1cccc2c1[C@@H]1CN(CCCCn3c(=O)[nH]c4c(sc5ncc(-c6ccccc6)nc54)c3=O)C[C@@H]1CO2,0.5% (inactive)
7,COc1ccccc1N1CCN(CCN2C(=O)CC3(CCCC3)CC2=O)CC1,2.31% (inactive)
8,C[C@]12CCC(=O)C=C1CC[C@@H]1[C@@H]2[C@@H](O)C[C@@]2(C)[C@H]1CC[C@]2(O)C(=O)COC(=O)CCC(=O)O,-0.0625% (inactive)
9,Cn1cnc2c(NCc3ccccc3)nc(NCCO)nc21,0.188% (inactive)
10,NC(N)=NCCCCN=C(N)N,0.938% (inactive)

# Tested on: not listed separately
# Assay: Nrf2 qHTS screen for inhibitors: Validation (AID 493153); further: potency means the concentration at half of the fitted maximal effect
# Conditions: A549 ARE-Fluc reporter, 18-24 h; Potency: luciferase luminescence; viability change: measured here: cytotoxicity max response; luciferase luminescence, at 46.1 µM (top of the series)
# How it was run: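 A549 cells carrying an ARE-driven firefly luciferase reporter, in 5% FBS OPTI-MEM, were treated with compounds in concentration-response for 18-24 h at 37°C. Viability was read by CellTiter-Fluor fluorescence, then Nrf2 activity by luciferase luminescence.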
SMILES,Potency,viability change [%]
CCN(CC)CCNC(=O)c1ccc(NS(C)(=O)=O)cc1,inactive,5.75
Cc1nn(-c2ccccc2)c(C)c1/C=N/N1CCN(Cc2ccccc2)CC1,inactive,-3.49
O=C1NC(=O)/C(=C/c2ccc3c(c2)OC(F)(F)O3)S1,inactive,-9.96
CC(C)N(CCC(=O)c1ccc2ccccc2c1)Cc1ccccc1,inactive,-0.356
O=[N+]([O-])c1ccc(-c2nc(-c3ccc(F)cc3)c(-c3ccncc3)[nH]2)cc1,16.4 µM (active),-1.66
COC(=O)C1=CO[C@@H](O)[C@@H]2C(CO)=CC[C@H]12,inactive,-6.84
O=C1NC(c2cccc([N+](=O)[O-])c2)=CCN1c1ccccc1O,inactive,-1.13
Brc1ccc([C@H]2CN3CCSC3=N2)cc1,inactive,-0.405
Clc1ccc2c(c1)N=C(N1CCNCC1)c1ccccc1N2,inactive,1.81
C[N+](C)(C)CCO,inactive,-3.89
COc1ccccc1N1CCN(CCN2C(=O)CC3(CCCC3)CC2=O)CC1,inactive,9.42
Cn1cnc2c(NCc3ccccc3)nc(NCCO)nc21,inactive,8.36
NC(N)=NCCCCN=C(N)N,inactive,2.98
